Structures are written as SMILES.

In ChEMBL document CHEMBL3988442, “University of Dundee, Small-Polar-MMV Screening Library” (2021) one finds Percent Effect data, which are given here for 17 compounds.

Test [1] concerns the target T1, Aspartate--tRNA(Asp/Asn) ligase (Mycobacterium tuberculosis (strain ATCC 25618 / H37Rv)) (UniProt P9WFW3). Note: in the data most compounds retested in dose-response had high values.
T1 sequence (whole entry): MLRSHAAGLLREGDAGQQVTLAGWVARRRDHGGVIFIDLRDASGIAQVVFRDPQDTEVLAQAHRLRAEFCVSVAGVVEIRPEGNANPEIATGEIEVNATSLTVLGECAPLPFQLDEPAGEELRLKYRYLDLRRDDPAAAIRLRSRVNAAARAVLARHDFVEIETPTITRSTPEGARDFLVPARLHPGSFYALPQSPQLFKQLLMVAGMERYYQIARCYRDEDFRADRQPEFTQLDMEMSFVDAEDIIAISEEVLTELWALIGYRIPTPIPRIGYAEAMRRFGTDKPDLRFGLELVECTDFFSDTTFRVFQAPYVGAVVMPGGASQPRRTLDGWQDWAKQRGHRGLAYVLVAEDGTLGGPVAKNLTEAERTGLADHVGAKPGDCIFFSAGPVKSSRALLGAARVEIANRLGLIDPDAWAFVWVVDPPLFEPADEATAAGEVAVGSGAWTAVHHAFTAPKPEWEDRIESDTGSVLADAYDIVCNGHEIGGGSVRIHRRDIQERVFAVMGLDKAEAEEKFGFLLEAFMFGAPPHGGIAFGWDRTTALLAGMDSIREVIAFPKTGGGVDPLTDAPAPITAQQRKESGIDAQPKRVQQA
Put plainly: Assay for Asp RNA synthetase-1 from Mycobacterium tuberculosis. The settings on record: 30 µM. More on the design: scale not given: direction of the effect not stated beside the values. In kind it is functional.

The target of test [2] is Shiga toxin 2 (Escherichia coli O157:H7) (UniProt P09385+P09386). Nature of the test: E. coli 0.157:H7 Shiga Toxin SOP - stx2 screening assay. The settings on record: 30 µM. The format is functional. Set-up: scale not given: direction of the effect not stated beside the values.

Regarding `CN(C)C(=O)c1ccc2c(c1)N(C)C(CC(=O)NCc1ccno1)CO2` (centres undefined), the Percent Effect in test [1] was -2.42%; in test [2], -9.52%.
`Cc1cc(C(N)=O)ccc1NC(=O)c1nc(N2CCCC2)ncc1Cl`: the Percent Effect in test [1] is 1.84%; in test [2], -35.5%.
In the case of `Cc1cnn(CCC(=O)N2CCCN(c3ncccc3C#N)CC2)c1`, the Percent Effect in test [1] was -6.54%; in test [2], -34.1%.
The matching figures for `COC[C@H]1CCC[C@]12CN(C(=O)NCc1ccccc1)CCO2`: -3.75% and -17.2%.
The matching figures for `CCn1cnnc1CNC(=O)c1cc(Cl)ccc1OC`: 0.48% and -24.3%.
The matching figures for `O=C(NCCNc1ncccn1)N(Cc1ccc(F)cc1F)C1CC1`: -3.51% and 12.1%.
With `Cc1nc(C)n(CC2CN(c3ncnc4[nH]ccc34)CCO2)n1` (centres undefined), the Percent Effect is 0.364% in test [1] and -9.54% in test [2].
For `CCn1ccnc1CN1CCCN(C(=O)c2cccc(C#N)c2)CC1`, the Percent Effect in test [1] was 0.189%; in test [2], -8.53%.
The matching figures for `Cc1cnccc1N1CCCN(C(=O)CCCS(N)(=O)=O)CC1`: -1.55% and -11.6%.
Turning to `CN1CCN(C(=O)CC2CCN(CCc3ccccn3)CC2)CC1`, the Percent Effect is -2.94% in test [1] and 8.24% in test [2].
Take `CC(C)NC(=O)c1sccc1N(C)S(=O)(=O)c1ccc(Cl)cc1`: the Percent Effect in test [1] was 4.25%; in test [2], -18.9%.
For the compound `CN(Cc1ccsc1)C(=O)c1cccc(F)c1`, the Percent Effect in test [1] was -5.62%; in test [2], -0.747%.
Consider `CNC(=O)CCNC(=O)c1cccc(Cn2nc(C)cc2C)c1`, for which the Percent Effect in test [1] is -3.31%; in test [2], -15.4%.
With `CCc1nc(CN2CCCC(N(C)Cc3cnc(C)s3)C2)no1` (centres undefined), the Percent Effect was -0.259% in test [1] and 4.86% in test [2].
For `CCS(=O)(=O)N1CC[C@H](OC)[C@@H]1Cc1ccncc1`, the Percent Effect in test [1] was -2.52%; in test [2] it was -2.84%.
The matching figures for `O=C(NCC1COCc2c(-c3cccnc3)nnn2C1)c1cccs1` (centres undefined): 9.59% and -14.9%.
The matching figures for `CC(C)n1ccnc1C1CCN(Cc2ccc(Cl)s2)CC1`: 4.1% and -48.4%.
